Assay outcomes from PubChem.
D1 agonist – human D1 receptor agonism. P21728. HEK293 T-REx D1 cells, calcium flux, agonist mode. activation, % at 2 µM. hit rate 1% among 360,000
Target sequence (P21728 whole entry, looked up): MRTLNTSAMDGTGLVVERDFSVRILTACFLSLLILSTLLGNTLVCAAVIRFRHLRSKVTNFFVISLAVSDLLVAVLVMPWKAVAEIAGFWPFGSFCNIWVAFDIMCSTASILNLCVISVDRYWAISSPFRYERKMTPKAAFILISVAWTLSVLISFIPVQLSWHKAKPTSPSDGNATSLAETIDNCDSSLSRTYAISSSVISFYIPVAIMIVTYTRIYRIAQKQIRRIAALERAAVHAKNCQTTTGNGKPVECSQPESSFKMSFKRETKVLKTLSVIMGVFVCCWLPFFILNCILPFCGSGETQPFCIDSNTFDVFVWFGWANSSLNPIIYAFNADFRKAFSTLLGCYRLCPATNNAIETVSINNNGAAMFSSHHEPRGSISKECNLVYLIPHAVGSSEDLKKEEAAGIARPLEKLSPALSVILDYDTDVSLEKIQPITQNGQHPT
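Agonism was scored from calcium flux recorded over 180 s (1 read/s) after pintool compound addition, following a 10-cycle baseline. Cells were inducible force-coupled HEK293 TREx D1, plated overnight at 30 C and loaded with no-wash calcium dye.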
D1 potentiator – human D1 dopamine receptor positive modulation; HEK293 TREx D1 cells, calcium flux, dopamine EC20 potentiation; potentiation, % at 10 µM; hit rate 0.036% among 360,000; AID 504651; in the data active = potentiation above about 30%
TRHR ag – TRH receptor (human) agonism. TRHR cells, calcium flux fluo-8, FDSS agonist mode. activation, % at 2 µM. hit rate 0.18% among 360,000. AID 493084
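TRHR-expressing cells, plated overnight in medium with 10% serum, were loaded with fluo-8 calcium dye at room temperature. After a 10 s baseline, library compound was pin-added and calcium release was recorded kinetically (ex 480/em 530) as agonist response.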
D1 antagonist – blocks dopamine activation of the human D1 receptor | P21728 | HEK293 TREx D1 cells, calcium flux, dopamine EC80; hits give low values | hit rate 3.2% among 360,000 | activity change, negative = inhibition, % at 10 µM; in the data active = activity change below about -30%
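Kinetic fluorescence of a calcium dye serves as the read-out. D1-expressing Hek293 Trex cells, induced overnight at 30 C, are exposed to compound for 180 s before an EC80 dopamine addition, then read 180 s further.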
TRHR enhancer – allosteric enhancers of human TRH receptor; enhancement, % at 2 µM; hit rate 0.66% among 360,000; P34981; TRHR cells, fluo-8 calcium fluorescence, EC20 TRH enhancement; AID 493056; in the data active = enhancement above about 30%
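TRHR-expressing cells loaded with fluo-8 calcium dye were read kinetically (ex 480/em 530) during compound addition, then stimulated with an EC20 of TRH (10 nM final). Enhancement of the Gq-mediated intracellular calcium response was scored.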
Hits are given with their value; - = inactive; ! = not confirmed by another sample. Sampled rows, rich in hits. Any-hit rate of the full collection: about 4.7%. Rule as the data show it, unless noted: active = activation above about 30%; inactive = the rest.

SMILES | D1 agonist | D1 potentiator | TRHR ag | D1 antagonist | TRHR enhancer
CCCN(c1ccccc1F)S(=O)(=O)c1cc(-c2cc(C)no2)ccc1OC | - | - | - | -46.4 | -
COc1cc(C(=O)Nc2ccccc2-c2nc(-c3ccccc3)no2)cc(OC)c1OC | - | - | 50 | - | -
Cc1cc(N2CCC(C(=O)Nc3ccccc3Cl)CC2)n2nc(C)c(-c3ccc(Cl)cc3)c2n1 | - | - | - | - | -
O=C1Nc2ccc(S(=O)(=O)NCCCO)c3cccc1c23 | - | - | - | - | -
CCN(CCCNc1ncnc2nc[nH]c12)c1cccc(C)c1 | - | - | - | -36.1 | -
Cc1ccc(-c2nc(-c3cccs3)c(-c3cccs3)[nH]2)cc1 | - | - | - | -33.0 | -
CC1=CC(=C(C#N)c2nc3ccccc3s2)C=C(C)N1Cc1ccco1 | 44 | - | - | - | -
Cc1ccccc1OCC(=O)NNC(=S)NC(=O)c1ccccc1[N+](=O)[O-] | - | - | - | -56.7 | -
CCn1c(=O)c2cc(C(=O)NCCCN3CCN(c4ccc(F)cc4)CC3)sc2c2ccccc21 | - | - | - | - | -
COc1ccc(CCC(=O)NCCc2ccc(OC)c(OC)c2)cc1 | - | - | - | - | -
CN(C)c1ccc(-c2nc3cnccn3c2Nc2cccc(C(F)(F)F)c2)cc1 | - | - | - | - | -
Nc1nc(-c2ccc(-c3ccccc3)cc2)cs1 | - | - | - | -47 | -
Cc1cccc(CNC(=O)C2CCN(S(=O)(=O)c3ccc4c(c3)CCCN4C(=O)C3CCC3)CC2)c1 | - | - | - | - | -
c1ccc(CNCc2nnc(-c3cc4ccccc4[nH]3)o2)cc1 | - | - | - | - | -
Cc1cccc(NC(=O)CSc2nc(C)cc(C)c2C(=O)Nc2ccc(Cl)cc2)c1 | - | - | - | - | -
COC(=O)CCCC(=O)N1CCCC(CCC(=O)NCc2ccc(F)c(F)c2)C1 (stereo not drawn) | - | - | - | -44 | -
S=C1NCN(CCc2ccccc2)CN1Cc1ccccc1 | 53 | - | - | - | -
O=S(=O)(Nc1cccc2ccccc12)c1cccc2ccccc12 | - | - | - | -43 | -
Cc1oc2c(C)c(O)ccc2c(=O)c1-c1cnn(-c2ccccc2)c1 | - | - | - | -37 | -
O=C(CCNC(=O)c1ccccc1)N=Nc1c(O)[nH]c2ccccc12 | - | - | - | - | -
Cc1cc(C)cc(CSc2ccc(S(=O)(=O)N3CCCC3)cn2)c1 | - | - | - | - | -
COc1ccc(C(=O)N2CCC(C(=O)Nc3ccc(Cl)cc3)CC2)cc1 | - | - | - | -42 | -
Cc1cccc(Nc2nnc(-c3ccc(C)c(S(=O)(=O)N4CCN(C)CC4)c3)c3ccccc23)c1 | - | - | - | -44 | -
CCn1c(COc2ccccc2C)nc2ccccc21 | - | - | - | - | -
C=CCOc1ccccc1CNCCc1ccc(S(N)(=O)=O)cc1 | - | - | - | - | -
SMILES | D1 agonist | D1 potentiator | TRHR ag | D1 antagonist | TRHR enhancer
CC(C)=CCC/C(C)=C/COc1c2ccoc2cc2oc(=O)ccc12 | 40.3 | - | - | - | -
CC(C)(C)c1ccc(-n2ncc3c2CCCC3NC(=O)CN2CCOC2=O)cc1 (stereo not drawn) | - | - | - | -42 | -
CN(C)S(=O)(=O)c1ccc(C(=O)Nc2ccc(-n3nncc3-c3ccccc3)cc2)cc1 | - | - | - | - | -
Cc1cccc(C)c1NC(=O)CSc1nc2ccccc2c2nc(CCc3c(C)n[nH]c3C)nn12 | - | - | - | -46.2 | -
CCc1cccc(NC(=O)Cn2nc(C)c3sc4ccccc4c3c2=O)c1 | - | - | - | -42.3 | -
CCOC(=O)c1cc(C#N)c(Nc2ccc(C)cc2)nc1C(F)(F)F | - | - | - | - | -
O=S(=O)(c1ccc(SCc2ccc(Cl)cc2)nc1)N1CCCC1 | - | - | - | -32.7 | -
O=S(=O)(Cc1ccccc1Cl)N1CCN(Cc2ccc3c(c2)OCO3)CC1 | 41 | - | - | -34 | -
Fc1cccc(Cl)c1Cn1c(-c2cccs2)nc2ccccc21 | - | - | - | - | -
CCN(CC(=O)NCc1ccc(F)cc1)C(=O)/C=C/c1cccs1 | - | - | - | - | 38.5
CCOC(=O)Nc1ccc2c(c1)N(C(=O)N1CCN(C)CC1)c1ccccc1S2 | - | - | - | -64 | -
COc1cccc(-c2ccc3ncnc(NCc4cccnc4)c3c2)c1 | - | - | - | - | -
COc1ccc(OC)c(NC(=O)c2c(NCc3ccc(C)o3)sc3c2CCC(C)C3)c1 (stereo not drawn) | - | - | - | - | -
CCN1CCc2nc3sc(C(=O)c4ccc(F)cc4)c(N)c3cc2C1 | 30.3 | - | - | - | -
CCc1nnc(NC(=O)CN2CCC(O)(c3ccccc3OC)CC2)s1 | - | - | - | - | -
O=C(Cc1ccc(Cl)cc1)Nc1ccc(S(=O)(=O)N2CCOCC2)cc1 | 34 | - | - | - | -
COc1ccc(C2(C)NC(=O)N(CC(=O)Nc3cccnc3Cl)C2=O)cc1 (stereo not drawn) | - | - | - | - | -
CC(=O)c1ccc(NC(=O)C2CCCN(S(=O)(=O)c3cn(C)cn3)C2)cc1 (stereo not drawn) | - | - | - | - | -
CCn1ccc2cc(S(=O)(=O)N3CCC(C(=O)NCCc4ccccc4Cl)CC3)ccc21 | - | - | - | -40 | -
Cc1csc(CNc2ncnc3ccc(-c4ccco4)cc23)c1 | - | - | - | -39 | -
CCCC1=NN2C(=N)/C(=C\c3ccc(OCCOc4ccc(NC(C)=O)cc4)c(OC)c3)C(=O)N=C2S1 | - | - | - | - | 31
Cc1ccc(CN(C(=O)COc2ccc(C(C)(C)C)cc2)C2CCS(=O)(=O)C2)o1 (stereo not drawn) | - | - | - | - | -
CC1=Nc2cc(C(=O)N3CCCCC3)ccc2Sc2ccc(C)cc21 | - | - | - | -44! | -
CCOC(=O)C1=C(C)NC(=O)NC1c1ccc(N(C)C)cc1 (stereo not drawn) | - | - | - | -31 | -
CCCn1c(=O)c2sccc2n2c(CCCC(=O)N3CCN(c4ccccc4)CC3)nnc12 | - | - | - | - | -
SMILES | D1 agonist | D1 potentiator | TRHR ag | D1 antagonist | TRHR enhancer
Clc1ccc(CN(CC2CCCO2)C(c2cccs2)c2nnnn2C2CCCC2)cc1 (stereo not drawn) | - | - | - | -52.6 | -
Cc1cccc(NC(=O)c2sc3nc(-c4cc5ccc(O)cc5oc4=O)[nH]c(=O)c3c2C)c1 | - | - | - | - | -
Cc1ccc(NC(=O)c2cc(-c3ccccc3)nn2-c2ccccc2)cc1 | - | - | - | - | -
COc1ccc2cc(C(c3nnnn3C(C)(C)C)N3CCc4ccccc4C3)c(=O)[nH]c2c1 (stereo not drawn) | - | - | - | -45.0 | -
COc1ccc([N+](=O)[O-])cc1COc1ccc2c(-c3ccccc3)cc(=O)oc2c1 | - | - | - | -33 | -
O=c1c2cc3c(cc2n(Cc2ccc(F)cc2)c(=O)n1Cc1nc(-c2ccccc2)no1)OCO3 | - | - | - | - | -
CC(C)(C)NC(=O)NC(=O)COC(=O)c1cccc(OC(F)F)c1 | - | - | - | -31 | -
CCN(CC)S(=O)(=O)c1ccc2nc(NC(=O)c3ccc(Br)o3)sc2c1 | - | - | - | - | -
